This is an account of results in the supplement of paper PMC8371130.

Structures can show the parent of a compound that is named as a salt.

The test deals with HL-1. Nature of the test: relative cell viability (CellTiter-Glo) vs DMSO control (% of DMSO control); higher = more viable cells. To be noted: oxygen condition: hypoxia 48 h (1% O2) + reoxygenation 24 h; 5000 nM. The method, boiled down:
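Compounds at 40, 200, 1000 or 5000 nM in 0.01% DMSO were added to HL-1 mouse atrial cardiomyocytes plated at 1000 cells per well in 384-well plates. The next day, cells were exposed to 1% O2 for 48 h and then reoxygenated for 24 h, or left in normoxia for the same time. Viability was read with CellTiter-Glo luminescence and normalised to vehicle-treated controls.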
Background: ATP-based viability assays read luminescence as a measure of living cells.
With `CCOc1nc2cccc(C(=O)OC(C)OC(=O)OC3CCCCC3)c2n1Cc1ccc(-c2ccccc2-c2nn[nH]n2)cc1` (stereo not drawn) [Candesartan cilexetil], the relative cell viability is 4.71.

`Nc1cc(N2CCCCC2)nc(N)[n+]1[O-]` [Minoxidil]: the relative cell viability stood at 113.

On to `Cc1ccc(NC(=O)c2ccc(CN3CCN(C)CC3)cc2)cc1Nc1nccc(-c2cccnc2)n1` [Imatinib Mesylate], for which the relative cell viability was 111.

On to `OCCN(CCO)c1nc(N2CCCCC2)c2nc(N(CCO)CCO)nc(N3CCCCC3)c2n1` [Dipyridamole], for which the relative cell viability amounted to 108.

Consider `Nc1ccn([C@@H]2O[C@H](CO)[C@@H](O)C2(F)F)c(=O)n1` [Gemcitabine HCl], for which the relative cell viability is 3.72.

For `CCCCCCNC(=O)n1cc(F)c(=O)[nH]c1=O` [Carmofur], the relative cell viability was determined as 18.3.

As for `CC(S)C(=O)NCC(=O)O` (stereo not drawn) [Tiopronin], the relative cell viability was found to be 105.

As for `COc1cc(C(C)=O)ccc1OCCCN1CCC(c2noc3cc(F)ccc23)CC1` [Iloperidone], the relative cell viability was 107.

Regarding `CCN1CCC[C@H]1CNC(=O)c1cc(S(N)(=O)=O)ccc1OC` [Levosulpiride], the relative cell viability amounted to 116.

As for `NS(=O)(=O)Cc1noc2ccccc12` [Zonisamide], the relative cell viability was 115.

On to `Cc1nc2n(c(=O)c1CCN1CCC(c3noc4cc(F)ccc34)CC1)CCCC2` [Risperidone], for which the relative cell viability was found to be 113.

In the case of `Cc1c(OCC(F)(F)F)ccnc1C[S@@+]([O-])c1nc2ccccc2[nH]1` [Dexlansoprazole], the relative cell viability was 105.

Regarding `Cc1cc(N)c2ccccc2[n+]1CCCCCCCCCC[n+]1c(C)cc(N)c2ccccc21` [Dequalinium chloride], the relative cell viability was determined as 112.

As to `COc1cc2c(cc1OC)CC(=O)N(CCCN(C)C[C@H]1Cc3cc(OC)c(OC)cc31)CC2` [Ivabradine HCl], the relative cell viability was 106.

`CC(C)(Sc1cc(C(C)(C)C)c(O)c(C(C)(C)C)c1)Sc1cc(C(C)(C)C)c(O)c(C(C)(C)C)c1` [Probucol]: the relative cell viability was found to be 110.

As for `COc1cc([C@@H]2c3cc4c(cc3[C@@H](O[C@@H]3O[C@@H]5CO[C@@H](C)O[C@H]5[C@H](O)[C@H]3O)[C@H]3COC(=O)[C@H]23)OCO4)cc(OC)c1O` [Etoposide], the relative cell viability is 19.1.

Consider `Cc1ccc(C(=O)c2cc(O)c(O)c([N+](=O)[O-])c2)cc1` [Tolcapone], for which the relative cell viability is 116.

Take `CC[C@]1(O)C[C@@H]2CN(CCc3c([nH]c4ccccc34)[C@@](C(=O)OC)(c3cc4c(cc3OC)N(C)[C@H]3[C@@](O)(C(=O)OC)[C@H](OC(C)=O)[C@]5(CC)C=CCN6CC[C@]43[C@@H]65)C2)C1` [Vinblastine]: the relative cell viability is 37.2.

For `CN1CCC(=C2c3ccccc3CC(=O)c3sccc32)CC1` [Ketotifen fumarate], the relative cell viability came to 113.

With `CN(C)CC/C=C1/c2ccccc2COc2ccc(CC(=O)O)cc21` [Olopatadine hydrochloride], the relative cell viability amounted to 99.1.

As for `CCC[C@@H]1C[C@@H](C(=O)N[C@@H]([C@H]2O[C@H](SC)[C@H](O)[C@@H](O)[C@H]2O)[C@@H](C)O)N(C)C1` [Lincomycin hydrochloride], the relative cell viability worked out at 103.

`CO[C@H]1C[C@@H]2CC[C@@H](C)[C@@](O)(O2)C(=O)C(=O)N2CCCC[C@H]2C(=O)O[C@H]([C@H](C)C[C@@H]2CC[C@@H](OC(=O)C(C)(CO)CO)[C@H](OC)C2)CC(=O)[C@H](C)/C=C(\C)[C@@H](O)[C@@H](OC)C(=O)[C@H](C)C[C@H](C)/C=C/C=C/C=C/1C` [Temsirolimus]: the relative cell viability amounted to 61.7.

Regarding `Cc1[nH]c(=O)c(C#N)cc1-c1ccncc1` [Milrinone], the relative cell viability stood at 111.

As to `C=CC[N+]1([C@H]2C[C@H]3[C@@H]4CC[C@H]5C[C@H](O)[C@@H](N6CCOCC6)C[C@]5(C)[C@H]4CC[C@]3(C)[C@H]2OC(C)=O)CCCC1` [Rocuronium bromide], the relative cell viability amounted to 110.

With `CCOc1ccc2ccccc2c1C(=O)N[C@@H]1C(=O)N2[C@@H]1SC(C)(C)[C@@H]2C(=O)O` [nafcillin sodium monohydrate], the relative cell viability was 109.

For `CCOC(=O)[C@H](CCc1ccccc1)N[C@@H](C)C(=O)N1CCC[C@H]1C(=O)O` [Enalapril maleate], the relative cell viability is 105.

Take `COc1cccc2c1C(=O)c1c(O)c3c(c(O)c1C2=O)C[C@@](O)(C(=O)CO)C[C@@H]3O[C@H]1C[C@H](N)[C@@H](O)[C@H](C)O1` [Epirubicin Hydrochloride]: the relative cell viability was 91.5.

With `CC1=C(/C=C/C(C)=C/C=C/C(C)=C\C(=O)O)C(C)(C)CCC1` [Isotretinoin], the relative cell viability stood at 111.
